# Bioassay records from PubChem BioAssay.
# Only some compounds are listed: those with a hit (about 3.8% of all), similar ones and a draw of the others.
# KAT2A inh = blocks human GCN5L2 histone acetyltransferase | AID 504327 | 390,000 compounds, 0.21% hits | GCN5L2 HAT assay, ThioGlo1 CoA-SH fluorescence | Potency, µM (highest dose often 58.9 µM), inactives show top-dose activity change, negative = inhibition, most hits filed as inhibitors
#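 Enzyme at 20nM final was mixed with library compounds for 15 min at room temperature. Peptide H3(1-25) at 75uM, acetyl-CoA at 70uM and ThioGlo1 at 50uM were then added. Plates were read immediately and after 20 min (Ex340nm/Em540nm).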
# VDR inhibitor = blocks the human vitamin D receptor; VDR-SRC2-3 peptide fluorescence polarization, 2 h; AID 504847; P11473; 400,000 compounds, 0.93% hits; Potency, µM, without a hit: max response, negative = inhibition, usual class: inhibitors
# Target sequence (P11473 whole entry, looked up): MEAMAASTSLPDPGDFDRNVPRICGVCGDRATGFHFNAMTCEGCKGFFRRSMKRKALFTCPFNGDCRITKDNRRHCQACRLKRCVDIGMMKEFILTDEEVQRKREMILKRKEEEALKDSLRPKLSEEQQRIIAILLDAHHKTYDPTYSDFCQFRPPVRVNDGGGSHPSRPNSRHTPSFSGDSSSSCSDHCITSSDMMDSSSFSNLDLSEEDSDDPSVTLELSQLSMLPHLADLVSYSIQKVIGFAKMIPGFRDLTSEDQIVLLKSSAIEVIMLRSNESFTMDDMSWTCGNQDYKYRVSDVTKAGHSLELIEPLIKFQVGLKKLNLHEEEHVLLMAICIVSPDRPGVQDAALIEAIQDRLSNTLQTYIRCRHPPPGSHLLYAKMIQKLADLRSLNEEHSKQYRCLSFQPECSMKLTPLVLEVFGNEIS
#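 FP read-out; VDR + SRC2-3 coactivator peptide; 23 nl compound by pintool; 2 h RT incubation; reagents held at 4 deg C, protected from light.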
# Sfp inh = blocks B. subtilis Sfp PPTase activity. Q9F4F7. Biochemical Sfp PPTase activity, qHTS. Potency, µM, inactives show largest response in the series, negative = inhibition, most hits filed as inhibitors. 310,000 compounds, 3.5% hits;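 note: the enzyme is Sfp with the accession as filed and its product quenches rhodamine fluorescence; 0% = enzyme reaction without inhibitor and -100% = no enzyme wells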
#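 Sfp 15 nM + cpd, 15 min RT; start w/ rhodamine-CoA 5 uM, BHQ-2-YbbR 12.5 uM (final); 50 mM Hepes pH 7.6, 10 mM MgCl2, 0.01% NP-40, 0.01% BSA; read 525/598 nm at 0 and 30 min.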
# TrxR1 substrate = rat thioredoxin reductase 1 substrate activity | O89049 | purified TrxR1 substrate turnover, NADPH consumption readout | Potency, µM (top dose mostly 114 µM), inactives show top-dose activity change, negative = substrate turnover | 390,000 compounds, 0.01% hits; note: nearly all actives have a fitted effect of over 50% in size
#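 Rat TrxR1, dispensed at 90 nM, was prereduced with 400 uM NADPH (final) for 5 min at ~22 deg C, then incubated with compound 15 min before 400 uM selenite. A first-read NADPH fluorescence drop versus no-compound background flagged substrates.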
# GLS inhibitor = glutaminase GLS (human) inhibition; O94925; GLS enzymatic activity, qHTS titration; Potency, µM (doses to about 45.5 µM), without a hit: top-dose activity change, negative = inhibition, most hits filed as inhibitors; 410,000 compounds, 0.21% hits; AID 624170
#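 Assay buffer: 45 mM KH2PO4 pH 8.2, 0.02% Tween-20. hKGA acts on L-glutamine (1 mM solution added); product glutamate is reported by an oxidase/peroxidase Amplex Red coupling, with fluorescence taken at baseline and 30 min.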
# rTrxR1 inhibitor = inhibitors of rat thioredoxin reductase 1; O89049; recombinant rTrxR1, NADPH fluorescence consumption, selenite substrate; 390,000 compounds, 1% hits; Potency, µM (highest dose often 114 µM), for inactives: at the top dose activity change, negative = inhibition, most hits filed as inhibitors; note: nearly all actives have a fitted effect of over 65% in size
#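 Rat TrxR1 (90 nM in the dispensed reagent) was pre-reduced with 400 uM NADPH for 5 min at room temperature, then incubated with compound for 15 min. After 400 uM selenite was added, NADPH fluorescence (Ex 340/Em 450 nm) was followed for 8 min.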
# Sfp PPTase conf = confirmation of Bacillus subtilis Sfp PPTase inhibitors; Sfp PPTase enzymatic assay, qHTS titration; shares compounds with Sfp inh; Potency, µM (titrated, usually from 114 µM), for inactives: at the top dose activity change, negative = inhibition, most hits filed as inhibitors; 380 compounds, 79% hits;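 note: plate controls were uninhibited Sfp reaction for no effect and no enzyme control for full effect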
# Target sequence (Q9F4F7 whole entry, looked up): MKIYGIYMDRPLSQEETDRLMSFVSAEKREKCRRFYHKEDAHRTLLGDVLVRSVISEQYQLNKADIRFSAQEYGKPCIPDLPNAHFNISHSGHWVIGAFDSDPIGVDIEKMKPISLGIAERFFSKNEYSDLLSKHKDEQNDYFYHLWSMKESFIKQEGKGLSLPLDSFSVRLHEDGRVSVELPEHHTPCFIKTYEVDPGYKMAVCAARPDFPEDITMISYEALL
# * = called active by the depositor; ? = inconclusive; nt = no result shown; ! = a repeat was not active; [ ] = dose if it differs, or a comment. Calls come from the whole dose curve; as a rule, active = well fitted curve in the direction sought with a large enough effect; inconclusive = small, poorly fitted or top-dose-only effect, or another doubt; inactive = no such curve, though single readings can be large; an effect the other way counts as inactive or inconclusive. Unless noted, % is set by controls: 0 for no effect and ±100 for the full control effect; potency is the fitted concentration of half-maximal effect.
SMILES,KAT2A inh,VDR inhibitor,Sfp inh,TrxR1 substrate,GLS inhibitor,rTrxR1 inhibitor,others
COc1ccc(CC2NCC(O)C2OC(C)=O)cc1 (configuration not stated),nt,-12%,-5%,10%[57.1 µM],1%,25µM*,
CCOC(=O)CC1=C(C(=O)OCC)C2(C(=O)Nc3ccccc32)C(C#N)=C(N)O1 (configuration not stated),-2%,-2%,6%,-3%[57.1 µM],-4%,-10%[57.1 µM],
COC(=O)C1=C(c2ccc(Cl)c(C(F)(F)F)c2)C[C@@H]2CC[C@H]1N2C(=O)NCCCOC(C)C,-7%,-15%,nt,3%[57.1 µM],22%,11%[57.1 µM],
Cc1ccc(NC(=O)CN2C(=O)CN=C(c3ccccc3)c3ccccc32)cc1,-6%,20%,nt,-4%[57.1 µM],-1%,5%[57.1 µM],
Fc1cccc(F)c1-c1nc(-c2ccc(Cl)cc2)no1,-2%,-5%,-25%,7%,0%,27%,
COC(=O)C1=C(c2ccc(Cl)c(C(F)(F)F)c2)C[C@@H]2CC[C@H]1N2C(=O)N1CCC(C)CC1,-3%,5%,nt,-11%,5%,18%[57.1 µM],
CC(=O)OC1CC[C@@]2(C)C3CC(=O)[C@]4(C)C(C(C)=O)=CCC4C3CC[C@H]2C1 (some centres not stated),-8%,2µM*,-9%,nt,nt,nt,
Cc1ccccc1-n1c(O)c(C(c2ccncc2)c2c(O)n(-c3ccccc3C)c(=O)[nH]c2=O)c(=O)[nH]c1=O,-24%,?,-22%,5%[57.1 µM],-12%,14µM*,
CCOC(=O)Nc1ccc(NCc2ccc(F)cc2)nc1N,-21%,6.3µM*,35µM*,28%[57.1 µM],2%,11µM*,Sfp PPTase conf=15µM*
Cc1ccc(O)c(C(=O)c2cc(C(=O)NCc3ccccc3)c(=O)n(Cc3ccccc3)c2)c1,-14%,-22%,-10%,-12%,6%,-5%,
O=C(Nc1nccs1)C(Cl)(Cl)Cl,-16%,-13%,5%,9%[57.1 µM],8%,18%[57.1 µM],
CCOc1ccc2c(c1)c(C(C)=O)c(C)n2Cc1ccco1,1%,-2%,12%,-3%,2%,6%,
CCCCNC(C)Cc1ccccc1 (configuration not stated),-5%,-2%,nt,-6%,-16%,-2%,
COC(=O)C1=C(c2ccccc2OCc2ccccc2)C[C@@H]2CC[C@H]1N2C(=O)NCCOc1ccccc1,-12%,11%,nt,2%,0%,22%,
COc1cc(CNc2ccc3[nH]c(=O)[nH]c3c2)ccc1OCc1ccccc1C,4%,-7%,8%,13%[57.1 µM],?,17%[57.1 µM],
CCOc1cc(/C=C2/C(=O)NC(=O)N(c3ccc(CC)cc3)C2=O)ccc1OC(=O)c1cccs1,-20%,?,79µM*,-3%,?,18µM*,
C/C(=N\NC(=S)Nc1ccccc1)c1c(O)n(C)c(=O)n(C)c1=O,3%,?,28µM*,-8%,-15%,?,
Cc1ccc(NC(=O)CN2C(=O)CN=C(c3ccccc3)c3cc(Cl)ccc32)cc1,-15%,-9%,-1%,-6%,8%,21%,
CCCCn1c(O)c(C=NCc2ccc3c(c2)OCO3)c(=O)[nH]c1=O,-4%,0%,50µM*,1%[57.1 µM],-11%,5%[57.1 µM],
CCN1C(=O)/C(=C/c2ccc(N(CC)CC)cc2OC)C(=O)NC1=S,-3%,?,?,-3%,0%,?,
CCOC(=O)c1c(NC(NC(=O)CF)C(Cl)(Cl)Cl)sc2c1CCCC2 (configuration not stated),-7%,45µM*,-23%,6%[57.1 µM],?,0%[57.1 µM],
O=c1[nH]c(=S)n(-c2ccccc2)c(O)c1/C=N/N1CCCCC1c1cccnc1 (configuration not stated),-18%,29%,50µM*,-6%,-3%,-16%,
Cc1[nH]c2ccccc2c1CN(C)C,0%,5%,9%,nt,nt,nt,
CCOc1ccc2nc(N=Nc3c(O)[nH]c(=S)[nH]c3=O)sc2c1,-11%,-5%,56µM*,-10%[57.1 µM],?,-5%[57.1 µM],
CCCCN=Cc1c(O)n(-c2c(C)cc(C)cc2C)c(=O)[nH]c1=O,0%,-3%,18%,3%,-1%,11%,
SMILES,KAT2A inh,VDR inhibitor,Sfp inh,TrxR1 substrate,GLS inhibitor,rTrxR1 inhibitor,others
CC(=O)Nc1c2sscc-2n(C)c1=O,-6%,40µM*,?,nt,nt,nt,
O=C(O)c1ccccc1SSc1ccccc1C(=O)O,-16%,?,?,3%,30%,37%,
CCN(CC)c1ccc(/C=C2\C(=O)NC(=O)N(CC3CCCO3)C2=O)cc1 (configuration not stated),-5%,-5%,-29%,-5%,20%,?,
CC(=O)c1c(O)n(C)c(=S)n(-c2ccccc2)c1=O,-3%,3%,15%,-7%,22%,-17%,
Cn1c(CNC(=O)c2ccco2)nnc1SCC(=O)N1c2ccccc2Sc2ccccc21,?,7%,-4%,7%[57.1 µM],5%,8%,
O=C(O)c1ccccc1SCC(=O)N1c2ccccc2Sc2ccccc21,-23%,-19%,89µM*,3%,12%,-3%,
CN1C(=O)C(=Cc2ccc(N3CCCCC3)o2)C(=O)N(C)C1=S,-6%,9%,56µM*,10%[57.1 µM],2%,11%[57.1 µM],
CCCCn1c(N)c(C(=O)NCc2cccs2)c2nc3ccccc3nc21,-14%,89µM*,-6%,47%,0%,30%,
CC1CCC(C(C)C)C(OC(=O)c2ccccc2N)C1 (configuration not stated),-7%,3%,31%,nt,-10%,nt,
CCOc1ccc(N2C(=O)NC(=O)/C(=C\c3ccc(N4CCOCC4)cc3C)C2=O)cc1,-20%,?,40µM*,3%,-16%,?,
O=C1NC(=O)C2(Cc3ccccc3N3CCCC32)C(=O)N1Cc1ccccc1 (configuration not stated),-5%,?,56µM*,-9%,-9%,?,
CCN(CC)c1ccc(/C=C/[N+](=O)[O-])cc1,-6%,18µM*,?,-8%,3%,?,
CC(=NCC1CCCO1)c1c(O)n(-c2ccc(C)cc2)c(=O)[nH]c1=O (configuration not stated),2%,7%,2%,-3%,1%,-4%,
COc1ccccc1OCC(=O)N1CCCC(N(C)Cc2ccccc2)C1 (configuration not stated),-5%,-4%,5%,-5%,9%,?,
CC(C(=O)c1ccccc1)N1C(=O)c2ccccc2C1=O (configuration not stated),-4%,-5%,-20%,14%[57.1 µM],4%,-4%[57.1 µM],
CCN(CC)C(=O)c1ccc(NC(=O)COC(=O)c2ccc(Cl)s2)cc1,-5%,?,nt,3%,2%,12%,
